Screening results deposited in PubChem by National Center for Advancing Translational Sciences (NCATS).
MCF10A rerep – induces DNA re-replication in MCF 10a normal breast cells. AID 624296. 2.9% of 350,000 active. Potency, µM (doses to about 46.1 µM), for the others: at the top dose activity, positive = re-replication, most hits filed as activators. MCF 10A DNA re-replication, Hoechst nuclear intensity, 48 h; further: potency means the concentration at half of the fitted maximal effect; % of control where 0% means no effect; nearly all actives have a fitted effect of over 50% in size
KB-V1 MDR tox – kills drug-selected multidrug resistant KB-V1 cells; KB-V1 MDR cells viability, CellTiter-Glo, 72 h; Potency, µM (series often up to 46.1 µM), actives largely listed as cytotoxic; 3.4% of 400,000 active; AID 1347076; further: potency means the concentration at half of the fitted maximal effect; on the % scale 0 is the no-effect control and ±100 the full control effect; nearly all actives have a fitted effect of over 60% in size
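Cells of the MDR subline KB-V1 are plated, dosed with compound at multiple concentrations, and incubated 72 h at 37 degrees C; CellTiter-Glo is then added and luminescence read after 10 min.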
KB-3-1 cytotox – KB-3-1 parental cell cytotoxicity | KB-3-1 viability, CellTiter-Glo ATP luminescence, 72 h | 1.4% of 400,000 active | Potency, µM (titrated, usually from 46.1 µM), actives largely listed as cytotoxic; further: potency means the concentration at half of the fitted maximal effect; on the % scale 0 is the no-effect control and ±100 the full control effect; nearly all actives have a fitted effect of over 60% in size
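Cytotoxicity in the drug-sensitive parental line KB-3-1 was scored as loss of CellTiter-Glo luminescence following 72 h incubation with compound. Values come from curve fitting of normalized concentration-response data.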
IL-1B inflam inh – blocks inflammasome-driven IL-1 beta release. THP-1 LPS/ATP IL-1B secretion, AlphaLISA, 16 h; hits give low values. activity change, % at 57.5 µM. 4.7% of 360,000 active; in the data active means activity change below about -50%; inconclusive means mostly about -30% to -49%; further: on the % scale 0 is the no-effect control and ±100 the full control effect
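Secreted IL-1B measured by AlphaLISA bead assay after 16 h compound exposure of THP-1 cells; compounds (final up to 57.5 uM) added 1 h before LPS (250 ng/mL) and ATP (1.25 mM) stimulation; lower signal means less secretion.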
SW480 rerep – inducers of DNA re-replication in SW480 colon cancer cells; Potency, µM (series often up to 46.1 µM), without a hit: at the highest dose re-replication activation, most hits filed as activators; SW480 DNA re-replication, Hoechst DNA content imaging, 48 h; 1.8% of 340,000 active; further: potency means the concentration at half of the fitted maximal effect; % of control where 0% means no effect; nearly all actives have a fitted effect of over 55% in size
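First, 250 cells per well were seeded. Next, compound or vehicle (23 nL) was pinned in, plates sat 48 hr at 37 C. Finally Hoechst was added for 40 min before fluorescence scanning.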
Starred values were filed as active, the others as inactive; i = inactive; ? = inconclusive; nt = not tested or not shown. Hits are enriched below; roughly 9.9% of the tested compounds scored in any of these assays. Unless noted, the call rests on the fitted dose curve; in most records, active means well fitted curve in the direction sought with a large enough effect; inconclusive means small, poorly fitted or top-dose-only effect, or another doubt; inactive means no such curve, though single readings can be large; an effect the other way counts as inactive or inconclusive.

SMILES	MCF10A rerep	KB-V1 MDR tox	KB-3-1 cytotox	IL-1B inflam inh	SW480 rerep
CC(=O)N1c2ccc(S(=O)(=O)N3CCCCC3)cc2CC1C(=O)NCc1ccccc1C (stereo not drawn)	-3.5%	i	i	-2.2	-2.9%
CCOC(=O)C1=C(C)NC(=O)NC1c1ccc(OC)c(Cl)c1 (stereo not drawn)	-6.6%	20.6µM*	i	17.4	-4.8%
COc1cc(-c2coc3c(C(=O)NCc4ccncc4)cccc23)ccc1O	nt	?	i	-67.3*	nt
O=C(c1cc2ccccc2oc1=O)N(Cc1ccco1)Cc1cccs1	?	5.17µM*	i	-24.9	0.2%
Cc1nc2ccc(NC(=O)c3cccs3)cc2c(=O)n1Cc1ccc(Cl)cc1	17.5%	?	?	-92.3*	0.5%
CCC(C)NC(=O)COC(=O)c1csc2c1CCCC2 (stereo not drawn)	6.1%	i	23.1µM*	27.8	-1.4%
CCOC1=C2[C@H](c3ccc(CC)cc3)N(S(=O)(=O)c3ccc(C)cc3)C[C@H]2C(C#N)(C#N)C(C#N)(C#N)C1	nt	i	i	-75.7*	nt
COC(=O)COc1cccc(NC(=O)c2cccs2)c1	-2.3%	i	i	-52.6*	-0.6%
CCCC(C)NC(=O)COC(=O)c1cccc(NS(C)(=O)=O)c1 (stereo not drawn)	-5.9%	i	i	-12.4	-19.4%
Cc1cc(NC(=O)Nc2ccccc2F)ccc1Br	18.4µM*	?	?	-50.3*	?
CC(C(=O)NCCCc1ccccc1)c1ccc([N+](=O)[O-])cc1 (stereo not drawn)	-1.0%	i	i	0.0	3.5%
CCNC(=O)/C(C#N)=C/c1c(N2CCN(c3ccc(OC)cc3)CC2)nc2c(C)cccn2c1=O	14.7%	i	i	-61.6*	?
CCCOc1ccc(-c2nonc2NC(=O)c2oc3ccc(C)cc3c2C)cc1OCCC	nt	i	i	nt	nt
COC(=O)[C@]12CCCCC=C1N(Cc1ccco1)C(=O)[C@H](CC(=O)NCCCN1CCCC1=O)C2	nt	i	i	22.1	nt
C#CCOCCOCCOCCNc1nc(N2CCN(C(=O)CCCCCCCCCCNC(=O)[C@H](CCC(=O)O)n3cc(CCCCCN)nn3)CC2)nc(N2CCN(C(=O)CCCCCCCCCCNC(=O)[C@@H]([C@H](C)O)n3cc(C)nn3)CC2)n1	33.2%	i	i	?	1.3%
CCOC(=O)c1c(-c2ccccc2)csc1NC(=O)C(C)NCCCN1CCOCC1 (stereo not drawn)	5.6%	?	?	-53.4*	?
CCN(CC)S(=O)(=O)c1ccc(C)c(NS(=O)(=O)c2cc(/C=C/C(=O)O)cc(OC)c2OC)c1	9.0%	i	i	10.3	-3.1%
Cc1ccc(NC(=O)c2cnc(N3CCCCC3)c3ccccc23)cc1Cl	nt	i	i	nt	nt
Cc1oc(-c2cccc(Cl)c2)nc1Cn1c(SCc2ccccc2F)nc2ccncc21	nt	i	i	nt	nt
CCOc1ccccc1-n1nnnc1SCC(=O)N(C)C1CCS(=O)(=O)C1 (stereo not drawn)	nt	i	i	1.5	nt
COCCCNC(=O)c1c(N)n(-c2ccccc2)c2nc3ccccc3nc12	23.1µM*	?	i	?	20.6µM*
Cc1nc2ccn(Cc3ccccc3)c(=O)c2cc1C(=O)NCc1ccccc1F	nt	i	?	nt	nt
CC[n+]1c(/C=C(\C)SC)sc2ccccc21	-6.3%	i	i	25.8	0.4%
CN(C)N1C(N)=C(C#N)C(c2cccc3ccccc23)C2=C1CC(c1ccccc1)CC2=O (stereo not drawn)	14.6µM*	20.6µM*	13µM*	-19.8	?
CCc1cccc2c(C(=O)CN3C(=O)N(C)C4(CCCCC4)C3=O)c[nH]c12	5.17µM*	i	?	60.0	-0.6%
CCOC(=O)c1csc(NC(=O)c2ccc(S(=O)(=O)N(C)C)cc2)n1	-5.6%	20.6µM*	i	8.1	0.7%
Cc1cc(C)cc(C(O)c2ncc(-c3ccccc3Cl)[nH]2)c1 (stereo not drawn)	nt	i	i	0.0	nt
COc1ccccc1N(C)S(=O)(=O)c1ccc(Cl)c(C(=O)NCc2cccnc2)c1	5.0%	i	i	6.7	-4.6%
COc1ccc(OC)c(CC(NC(C)=O)C(=O)NC2CCN(c3nc(OC)nc(OC)n3)CC2)c1 (stereo not drawn)	?	i	i	3.5	-28.4%
O=C(Cn1ncc2c(Cl)cccc21)NCc1cccc(Br)c1	nt	i	i	nt	nt
